SMARCA2 activ: SMARCA2 function activation, primary screen. activation, % at 9.1 µM. AID 652017. hit rate 1% among 370,000. MG213 cells, MMTV-luciferase reporter, dexamethasone, overnight; in the data active = activation above about 7.8%;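 note: 0% = vehicle wells and 100% = reference activator wells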
NR2F2 inh: NR2F2 (human) inhibition, primary screen | inhibition, % at 8.6 µM | HEK293T NGFI-A luciferase reporter, luminescence | P24468 | hit rate 0.7% among 370,000;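 active = inhibition above a per-plate cutoff, mean inhibition of test wells between control levels plus 3 SD, cut at about 38% in these data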;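 note: cells cotransfected with COUP-TFII expression vector driving the NGFI-A reporter; 0% = median of COUP-TF2 test wells and 100% = reporter-only cells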
Target sequence (P24468 whole entry, looked up): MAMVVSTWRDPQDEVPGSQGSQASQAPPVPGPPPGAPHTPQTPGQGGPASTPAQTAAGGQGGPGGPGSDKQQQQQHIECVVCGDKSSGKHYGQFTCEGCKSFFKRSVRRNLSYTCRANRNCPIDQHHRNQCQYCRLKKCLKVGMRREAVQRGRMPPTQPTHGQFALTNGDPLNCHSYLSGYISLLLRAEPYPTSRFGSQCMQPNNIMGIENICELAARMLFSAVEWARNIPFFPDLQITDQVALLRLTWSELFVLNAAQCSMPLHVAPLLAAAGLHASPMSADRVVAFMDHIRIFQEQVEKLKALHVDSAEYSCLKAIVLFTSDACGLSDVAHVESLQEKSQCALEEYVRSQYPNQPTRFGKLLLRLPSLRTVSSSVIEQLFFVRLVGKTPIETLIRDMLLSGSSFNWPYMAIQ
GalR3 antag: human GalR3 antagonism; O60755; HEK293 GalR3-CNG cAMP membrane potential fluorescence; galR3 body fused to GalR1 C-terminus; inhibition, % at 3 µM; hit rate 0.44% among 360,000; AID 651719;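 active = inhibition above the screen-wide average plus 3 SD, cut at about 13% in these data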;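 note: forskolin and galanin both at EC90 stimulate the cells; cAMP rise reported by CNG channel membrane potential dye signal; 0% = forskolin plus galanin with DMSO and 100% = forskolin alone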
Cardio protect: protects H9c2 cardiomyocytes from peroxide injury | protection from H2O2 cell death, % at 20 µM | H2O2 injury protection, ATPLite, 2 h | AID 588492 | hit rate 0.63% among 360,000;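 active = compounds giving at least 50% protection of heart cells from peroxide-induced death in the single-dose screen, raw or plate-pattern-corrected value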;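 note: 0% = DMSO wells with peroxide and 100% = DMSO wells without peroxide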
GAA850 FXN act: activators of GAA850 frataxin (FXN) promoter; HEK293 lucGAA850 FXN promoter luciferase reporter, 24 h; percent of 10 µM SAHA response; hit rate 0.56% among 360,000; activation, % at 6 µM;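 active = activation above the average of all compounds screened plus 3 SD, cutoff fixed separately per campaign, cut at about 7.5% in these data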;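 note: 0% = DMSO wells and 100% = 10 µM SAHA wells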
Gli-Sufu antag: Gli-Sufu pathway antagonism; AID 588413; hit rate 0.74% among 340,000; Sufu-KO-LIGHT fibroblasts, Gli luciferase reporter luminescence; inhibition, % at 5 µM;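 active = inhibition above about 55%, limit read from the data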;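 note: 0% = DMSO-treated cells and 100% = wells with medium but no cells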
GAA30 FXN cntr: activates GAA30 frataxin promoter, counter-screen for GAA850 activators. shares compounds with GAA850 FXN act. HEK293 lucGAA30 FXN promoter luciferase, 24 h; DMSO = 0%, 5 µM ipriflavone = 100%. activation, % at 6 µM. hit rate 66% among 1,900. AID 588350;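 active = mean activation above the mean of solvent-only control wells plus 3 SD, cut at about 22% in these data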;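 note: counterscreen of GAA850 promoter hits where activity marks nonselective or luminescence artifacts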
GAA850 confirm: GAA850 FXN promoter activation confirmation. activation, % at 6 µM. shares compounds with GAA850 FXN act. hit rate 86% among 1,900. HEK293 lucGAA850 FXN promoter luciferase reporter, 24 h; 100% = activation by SAHA;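 active = mean activation above a set limit taken from the primary screen, cut at about 8% in these data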;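 note: 0% = DMSO wells and 100% = 10 µM SAHA wells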
Active calls of the source: *; x = no result shown; ! = a repeat was not active. Only some compounds are listed: those with a hit (about 3.4% of all), similar ones and a draw of the others.

SMILES	SMARCA2 activ	NR2F2 inh	GalR3 antag	Cardio protect	GAA850 FXN act	Gli-Sufu antag	GAA30 FXN cntr	GAA850 confirm
CCOC(=O)c1c(NC(=O)CN(CC)CC)sc2c1CCN(C(=O)OCC)C2	-3	12	-12	-6	3	-12	x	x
CCC(C)Sc1ccc([C@@H]2[C@H]3C(=O)N(CC)C(=O)[C@H]3[C@]3(C(=O)OC)CCCCN23)cc1 (stereo partly drawn)	0	10	-5	-6	1	8	x	x
CCOC(=O)Cc1nn(CC)c(=O)c2ccccc12	0	-23	-2	5	1	-2	x	x
CCOC(=O)/C=C/C(=O)N1CCc2ccccc21	7	-7	-3	-2	-2	-5	x	x
c1ccc(-c2n[nH]c(-c3ccccn3)n2)nc1	3	-42	-6	-2	7.7*!	-35	102*	27*
CCOC(=O)C1C(=O)CC(C)(O)C(C(=O)OCC)C1c1ccc(N(CC)CC)cc1 (stereo not drawn)	-2	-5	-6	12	-2	3	x	x
CC(=O)Nc1ccc(N/C=C/C(=O)c2ccc(C)o2)cc1	1	5	-3	-6	8.9*	-34	95*	30*
N#CCSc1ccc(-c2nc3ccccc3[nH]2)cn1	0	-32	4	-14	7.8*	-56	85*	27*
CCOC(=O)CNC(=S)N(Cc1cccs1)C1CCCCC1	-5	8	-3	5	8.0*	-1	13	9.2*
CCCCNC(=S)Nc1ccc(-c2nc3ccc(C)cc3s2)cc1	5	-42	-2	-16	7	-81	x	x
CC(C)NC(=O)CN1C(=O)c2ccccc2S1(=O)=O	-2	-12	0	7	2	5	x	x
CC(=O)Nc1ccc(N(CC(O)Cn2c3ccccc3c3ccccc32)S(=O)(=O)c2ccc(C)cc2)cc1 (stereo not drawn)	-4	7	-4	0	16*	-13	2	12*
C=CCn1c(-c2csc(-c3ccc(OC)c(OC)c3)n2)n[nH]c1=S	1	-2	-3	10	7.6*	0	6	11*
CC(C)C[C@H]1COc2cccc(F)c2S(=O)(=O)N1Cc1cn(Cc2ccc(Cl)cc2)nn1	-3	2	x	x	x	x	x	x
O=C(O)c1ccc(N=Nc2c(O)ccc3ncccc23)cc1	5	-52	-9	-16	8.5*	-65	108*	39*
Cc1ccc(/C=C/C(=O)N2CCc3ccccc32)o1	5	-60	-2	-17	11*	-92	116*	37*
CC(C)=CCOc1ccc2c(C)c(CCC(=O)N3C[C@H]4C[C@@H](C3)c3cccc(=O)n3C4)c(=O)oc2c1C	1	-7	7	-2	-2	x	x	x
O=C(NN1CCOCC1)c1cccc(COc2cccc(Br)c2)c1	1	-6	-3	1	8.0*	-40	90*	37*
CC(C)(C)OC(=O)C[C@@H]1C/C=C\C[C@H](CC(=O)N[C@H](CO)Cc2ccccc2)C(=O)N[C@H](Cc2ccccc2)COC1=O	1	5	-5	19	1	-3	x	x
CCSc1nc2sc3c(c2c(=O)n1C1CCCCC1)CCN(C)C3	-4	6	-4	-13	1	20	x	x
COc1ccc(-c2cnc3c(-c4ccc(F)cc4)cnn3c2N)cc1	6	-5	-7	-7	7	-61	x	x
CCCCNS(=O)(=O)CC1NCc2cc(OC)ccc21 (stereo not drawn)	-6	-16	x	x	x	x	x	x
O=C(Nc1ccccc1N1CCOCC1)c1cc(-c2ccco2)nc2ccccc12	2	9	2	8	-10	5	x	x
O=[N+]([O-])c1ccccc1Nc1c2ccccc2nc2ccccc12	-5	37	-5	-17	9.6*	-1	32*	16*
CCOC(=O)c1csc(NC(=O)C2CCCN(S(=O)(=O)c3ccccc3)C2)n1 (stereo not drawn)	-8	5	x	x	x	x	x	x

Screening results as filed in PubChem.
